The values below come from ChEMBL document CHEMBL3988442, “University of Dundee, Small-Polar-MMV Screening Library” (2021).

SMILES strings stand for the structures. For some of these results: Results with a measured potency or affinity are listed apart.

Holding throughout (design): scale not given: direction of the effect not stated beside the values
The target of assay [1] is Protein translocase subunit SecA (Escherichia coli (strain K12)) (UniProt P10408). The assay is described as follows: Assay to Identify E. coli SecA ATPase Inhibitors. Format: functional. The settings on record: 30 µM.
Chain of Protein translocase subunit SecA (Escherichia coli (strain K12)) (P10408 whole entry): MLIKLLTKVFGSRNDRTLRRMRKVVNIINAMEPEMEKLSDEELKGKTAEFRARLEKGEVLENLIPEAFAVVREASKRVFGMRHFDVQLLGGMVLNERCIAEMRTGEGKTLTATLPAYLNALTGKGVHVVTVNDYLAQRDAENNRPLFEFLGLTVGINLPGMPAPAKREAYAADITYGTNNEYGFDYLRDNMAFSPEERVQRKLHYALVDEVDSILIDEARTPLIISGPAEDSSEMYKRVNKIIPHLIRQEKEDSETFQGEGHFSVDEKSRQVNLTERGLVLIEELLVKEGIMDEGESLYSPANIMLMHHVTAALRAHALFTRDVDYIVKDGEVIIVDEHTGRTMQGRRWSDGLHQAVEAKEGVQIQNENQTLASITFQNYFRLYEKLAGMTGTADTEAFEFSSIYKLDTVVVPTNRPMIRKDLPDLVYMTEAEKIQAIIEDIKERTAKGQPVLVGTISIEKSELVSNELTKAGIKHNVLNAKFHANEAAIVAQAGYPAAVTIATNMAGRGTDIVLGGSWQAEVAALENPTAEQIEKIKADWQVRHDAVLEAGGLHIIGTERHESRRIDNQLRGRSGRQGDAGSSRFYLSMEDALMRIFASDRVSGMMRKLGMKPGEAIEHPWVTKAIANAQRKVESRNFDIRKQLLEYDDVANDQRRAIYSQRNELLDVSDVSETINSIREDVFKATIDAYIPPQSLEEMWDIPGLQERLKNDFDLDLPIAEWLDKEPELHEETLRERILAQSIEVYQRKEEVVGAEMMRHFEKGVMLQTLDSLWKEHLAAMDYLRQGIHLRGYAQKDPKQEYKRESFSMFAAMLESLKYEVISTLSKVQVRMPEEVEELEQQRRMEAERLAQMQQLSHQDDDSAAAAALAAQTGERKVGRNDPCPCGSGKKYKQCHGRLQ
In assay [2] the target is T1, Ubiquitin-activating enzyme e1, putative (Leishmania donovani (strain BPK282A1)) (UniProt E9BSI1).
T1 sequence (whole entry): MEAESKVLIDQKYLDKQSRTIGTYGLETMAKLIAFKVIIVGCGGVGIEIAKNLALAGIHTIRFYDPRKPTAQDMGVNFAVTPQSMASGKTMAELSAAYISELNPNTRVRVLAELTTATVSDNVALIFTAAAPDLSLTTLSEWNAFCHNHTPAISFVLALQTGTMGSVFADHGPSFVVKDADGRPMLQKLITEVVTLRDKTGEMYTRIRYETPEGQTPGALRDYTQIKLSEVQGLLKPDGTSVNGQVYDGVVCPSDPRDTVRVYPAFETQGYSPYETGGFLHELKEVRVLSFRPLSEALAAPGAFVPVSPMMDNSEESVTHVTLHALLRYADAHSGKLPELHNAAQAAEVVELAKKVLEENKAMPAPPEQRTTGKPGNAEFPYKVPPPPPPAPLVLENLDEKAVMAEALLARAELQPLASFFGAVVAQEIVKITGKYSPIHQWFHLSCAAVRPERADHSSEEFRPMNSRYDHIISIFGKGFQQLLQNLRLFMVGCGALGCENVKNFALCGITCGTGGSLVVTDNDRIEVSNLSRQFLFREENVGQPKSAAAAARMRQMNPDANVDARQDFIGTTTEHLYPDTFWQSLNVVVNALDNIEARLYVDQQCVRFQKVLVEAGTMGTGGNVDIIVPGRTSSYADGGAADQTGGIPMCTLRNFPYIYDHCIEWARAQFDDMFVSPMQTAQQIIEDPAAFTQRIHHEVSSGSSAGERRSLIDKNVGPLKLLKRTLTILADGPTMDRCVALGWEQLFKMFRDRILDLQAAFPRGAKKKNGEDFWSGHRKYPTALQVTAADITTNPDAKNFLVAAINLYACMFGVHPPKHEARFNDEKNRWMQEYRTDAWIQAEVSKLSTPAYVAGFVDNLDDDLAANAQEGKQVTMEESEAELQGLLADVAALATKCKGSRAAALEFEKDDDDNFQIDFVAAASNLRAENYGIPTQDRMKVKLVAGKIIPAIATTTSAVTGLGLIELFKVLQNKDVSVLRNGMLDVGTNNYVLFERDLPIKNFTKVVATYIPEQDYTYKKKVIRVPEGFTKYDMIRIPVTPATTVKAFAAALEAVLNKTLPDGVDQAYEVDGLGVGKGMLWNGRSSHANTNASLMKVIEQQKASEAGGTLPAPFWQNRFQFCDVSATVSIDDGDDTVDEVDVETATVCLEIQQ
The assay is described as follows: Leishmania donovani Ubiquitin Activating Enzyme (LdE1). The settings on record: 30 µM. Format: functional.

Assay [3] addresses AMP-activated protein kinase, AMPK (Homo sapiens) (UniProt P54646+O43741+P54619+Q9UGJ0+Q9Y478+Q13131+Q9UGI9). As to the kind of experiment: AMP-dependent Kinase enzyme assay. An in vitro enzyme assay that detects ADP turnover that is directly proportional to AMPK activity. This uses naive AMPK that is activated during the assay with MK-8722. Format: functional. The following applies: 30 µM.

The target in assay [4] is Sialic acid-binding Ig-like lectin 9 (Homo sapiens) (UniProt Q9Y336). The assay is described as follows: Hs-Siglec9 ALPHAscreen SOP 20170721. The settings on record: 10 µM. Background: Alpha assays give light when donor and acceptor beads are brought close together.
Chain of Sialic acid-binding Ig-like lectin 9 (Homo sapiens) (Q9Y336 whole entry): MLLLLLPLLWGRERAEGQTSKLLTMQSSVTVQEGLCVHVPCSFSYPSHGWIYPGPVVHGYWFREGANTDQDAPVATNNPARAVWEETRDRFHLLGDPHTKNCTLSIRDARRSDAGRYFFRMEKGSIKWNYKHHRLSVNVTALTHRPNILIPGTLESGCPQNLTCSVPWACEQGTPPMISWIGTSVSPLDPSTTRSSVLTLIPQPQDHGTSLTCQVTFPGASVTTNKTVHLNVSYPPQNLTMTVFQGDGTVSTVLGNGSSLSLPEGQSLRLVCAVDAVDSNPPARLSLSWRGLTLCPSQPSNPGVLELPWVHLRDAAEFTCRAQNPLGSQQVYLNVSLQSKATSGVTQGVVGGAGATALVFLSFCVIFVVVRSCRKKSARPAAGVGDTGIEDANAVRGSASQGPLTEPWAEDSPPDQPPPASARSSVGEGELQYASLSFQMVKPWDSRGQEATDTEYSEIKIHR
A further assay relates to Trypanosoma cruzi. As to the kind of experiment: Trypanosoma cruzi phosphomannomutase and mannose-1-phosphate guanylyltransferase assay. The settings on record: 10 µM. Format: functional.
The target of assay [5] is T2, Arginase-2, mitochondrial (Homo sapiens) (UniProt P78540).
T2 sequence (whole entry): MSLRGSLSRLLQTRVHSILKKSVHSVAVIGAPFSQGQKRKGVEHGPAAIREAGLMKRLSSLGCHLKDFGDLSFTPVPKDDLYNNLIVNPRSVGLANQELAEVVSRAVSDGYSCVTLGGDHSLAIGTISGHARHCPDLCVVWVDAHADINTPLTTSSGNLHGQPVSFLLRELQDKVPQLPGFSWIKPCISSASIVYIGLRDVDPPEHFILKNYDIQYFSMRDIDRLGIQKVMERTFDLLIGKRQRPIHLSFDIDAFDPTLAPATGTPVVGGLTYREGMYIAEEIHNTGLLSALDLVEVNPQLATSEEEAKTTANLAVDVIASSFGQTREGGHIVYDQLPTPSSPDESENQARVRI
The assay is described as follows: in vitro enzyme assay to detect the production of urea directly proportional to the activity of Arginase II. Note: in the data most compounds retested in dose-response had high values. The settings on record: 33.3 µM. Format: functional.

The target in assay [6] is T3, Proteasome subunit beta (Trypanosoma cruzi) (UniProt O96673).
T3 sequence (whole entry): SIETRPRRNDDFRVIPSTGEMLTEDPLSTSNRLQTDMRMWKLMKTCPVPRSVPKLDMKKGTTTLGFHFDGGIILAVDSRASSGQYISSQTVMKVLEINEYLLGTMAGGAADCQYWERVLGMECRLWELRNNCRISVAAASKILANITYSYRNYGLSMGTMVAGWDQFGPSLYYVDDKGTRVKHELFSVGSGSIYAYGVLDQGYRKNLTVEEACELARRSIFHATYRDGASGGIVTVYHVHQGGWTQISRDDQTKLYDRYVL
As to the kind of experiment: Trypanosoma cruzi proteasome chymotrypsin-like activity (TcProtChymo) assay. Note: in the data most compounds retested in dose-response had high values. Format: functional. The settings on record: 9.37 µM.

The species named for another assay is Homo sapiens. As to the kind of experiment: To identify inhibition of the IFN signalling (Jak-Stat) pathway via expression of an eGFP reporter gene under the control of an IFN-stimulated response element (ISRE) containing MxA promoter. The settings on record: 30 µM. It counts as functional. In general terms: Reporter assays use an easily measured gene product as a stand-in for the process of interest.

The target of assay [7] is T4, Tyrosyl-tRNA synthetase, putative (Trypanosoma cruzi (strain CL Brener)) (UniProt Q4DSP6).
T4 sequence (whole entry): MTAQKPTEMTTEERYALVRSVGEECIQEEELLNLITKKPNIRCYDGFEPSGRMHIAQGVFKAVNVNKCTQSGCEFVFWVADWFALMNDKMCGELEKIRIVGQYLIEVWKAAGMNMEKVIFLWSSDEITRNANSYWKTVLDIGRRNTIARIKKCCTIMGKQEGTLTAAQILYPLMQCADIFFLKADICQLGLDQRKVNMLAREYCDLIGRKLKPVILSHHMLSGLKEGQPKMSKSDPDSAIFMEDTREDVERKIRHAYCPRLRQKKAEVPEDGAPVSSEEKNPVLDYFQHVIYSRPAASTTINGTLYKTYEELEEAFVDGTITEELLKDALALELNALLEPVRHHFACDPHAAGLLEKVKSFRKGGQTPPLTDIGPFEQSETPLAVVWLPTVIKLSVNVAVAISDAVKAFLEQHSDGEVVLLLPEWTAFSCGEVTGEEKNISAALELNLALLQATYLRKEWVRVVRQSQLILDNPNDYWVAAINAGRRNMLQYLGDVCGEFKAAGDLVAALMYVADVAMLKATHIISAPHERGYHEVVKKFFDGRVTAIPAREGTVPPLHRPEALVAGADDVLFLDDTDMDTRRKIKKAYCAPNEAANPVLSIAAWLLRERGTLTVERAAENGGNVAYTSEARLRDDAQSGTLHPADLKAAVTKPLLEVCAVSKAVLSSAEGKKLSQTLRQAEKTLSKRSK
As to the kind of experiment: Trypanosoma cruzi tyrosyl tRNA synthetase (TcYRS) _High Tyrosine SOP. Note: in the data most compounds retested in dose-response had high values. It counts as functional. The following applies: 30 µM.

Assay [8] has as its target T4, Tyrosyl-tRNA synthetase, putative (Trypanosoma cruzi (strain CL Brener)). The assay is described as follows: Trypanosoma cruzi tyrosyl tRNA synthetase (TcYRS) SOP. Format: functional. The settings on record: 30 µM.
In assay [9] the target is Chromo domain-containing protein 1 (Saccharomyces cerevisiae (strain ATCC 204508 / S288c) (Baker's yeast)) (UniProt P32657). The assay is described as follows: ScCHD-1 Enzyme Inhibition Assay. Note: in the data most compounds retested in dose-response had high values. It counts as functional. The settings on record: 30 µM.
Chain of Chromo domain-containing protein 1 (Saccharomyces cerevisiae (strain ATCC 204508 / S288c) (Baker's yeast)) (P32657 whole entry, the tested form may be a part): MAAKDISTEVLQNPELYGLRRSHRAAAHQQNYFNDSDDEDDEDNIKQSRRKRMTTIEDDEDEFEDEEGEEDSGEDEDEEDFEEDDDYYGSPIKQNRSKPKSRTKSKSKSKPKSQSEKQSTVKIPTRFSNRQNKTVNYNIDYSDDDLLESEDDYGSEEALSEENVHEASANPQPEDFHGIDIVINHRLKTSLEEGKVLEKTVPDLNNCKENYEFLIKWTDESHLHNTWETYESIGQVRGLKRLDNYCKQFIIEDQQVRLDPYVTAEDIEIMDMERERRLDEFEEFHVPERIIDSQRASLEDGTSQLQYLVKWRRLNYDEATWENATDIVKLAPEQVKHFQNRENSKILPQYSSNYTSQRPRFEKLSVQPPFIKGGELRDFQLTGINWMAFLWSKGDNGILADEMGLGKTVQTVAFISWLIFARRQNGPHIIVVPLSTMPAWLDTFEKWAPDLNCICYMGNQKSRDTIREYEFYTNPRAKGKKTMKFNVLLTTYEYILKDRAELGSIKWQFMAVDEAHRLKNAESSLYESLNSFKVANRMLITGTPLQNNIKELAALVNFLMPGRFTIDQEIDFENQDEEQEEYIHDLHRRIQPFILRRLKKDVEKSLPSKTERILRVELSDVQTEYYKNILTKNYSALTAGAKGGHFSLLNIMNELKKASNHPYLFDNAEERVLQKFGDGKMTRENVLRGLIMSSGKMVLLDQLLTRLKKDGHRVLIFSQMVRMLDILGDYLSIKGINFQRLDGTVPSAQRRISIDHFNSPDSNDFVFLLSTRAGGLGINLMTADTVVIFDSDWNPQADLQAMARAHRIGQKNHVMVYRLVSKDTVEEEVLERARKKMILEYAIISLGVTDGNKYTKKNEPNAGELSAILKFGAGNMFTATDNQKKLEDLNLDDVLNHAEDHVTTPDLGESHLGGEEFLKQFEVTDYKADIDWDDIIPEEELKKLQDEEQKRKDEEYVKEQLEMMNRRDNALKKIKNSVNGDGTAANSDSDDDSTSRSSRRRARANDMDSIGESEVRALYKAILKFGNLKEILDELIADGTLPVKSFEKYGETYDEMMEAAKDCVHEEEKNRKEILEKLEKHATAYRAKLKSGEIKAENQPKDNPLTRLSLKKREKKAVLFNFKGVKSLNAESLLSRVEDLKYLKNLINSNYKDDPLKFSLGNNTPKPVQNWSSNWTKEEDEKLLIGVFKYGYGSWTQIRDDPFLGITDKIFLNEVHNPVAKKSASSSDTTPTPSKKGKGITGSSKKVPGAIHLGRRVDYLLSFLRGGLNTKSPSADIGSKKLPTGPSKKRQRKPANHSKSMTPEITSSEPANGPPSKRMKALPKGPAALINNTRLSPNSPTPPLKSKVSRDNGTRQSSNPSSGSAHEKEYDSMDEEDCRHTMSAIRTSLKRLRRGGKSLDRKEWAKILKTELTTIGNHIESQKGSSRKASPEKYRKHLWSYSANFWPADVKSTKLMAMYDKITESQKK

With `Cc1cnn(CCC(=O)N2CCCN(c3cccnn3)CC2)c1`, the Percent Effect in [1] is 1.07%; in assay [2], 3.8%; in [3], 1.28%; in assay [4] it was 0.558%; in the assay on Trypanosoma cruzi, 1.74%; in assay [5] it was -0.645%. Also, the Percent Effect is 13.2% in assay [6]; 12.8% in the assay filed under Homo sapiens; 2.08% in [7]; 5.06% in assay [8]; -16.1% in [9].
As for `COc1cccc(CNC(=O)CN2CCCCC2Cn2cccn2)c1` (stereo unspecified), the Percent Effect in [1] is -3.05%; in assay [2], 5.2%; in [3] it was 2.66%; in assay [4], 13%; in the assay on Trypanosoma cruzi, 4.6%; in [5] it was -0.21%. Moreover, the Percent Effect was 2.83% in assay [6]; -17% in the assay listed under Homo sapiens; 3.81% in assay [7]; 11.8% in assay [8]; -17.2% in [9].
`CC(C)NS(=O)(=O)c1cc(C(=O)O)cc(-c2ccccc2CN(C)C)c1`: the Percent Effect was -5.51% in [1]; 0% in assay [2]; -1.94% in assay [3]; -2.62% in [4]; -6.16% in the assay on Trypanosoma cruzi; 4.22% in assay [5]. The Percent Effect in assay [6] was 3%; in the assay filed under Homo sapiens it was 1.46%; in [7] it was 1.07%; in [8] it was 3.7%; in assay [9], -3.44%.
On to `Cc1cc(C(F)(F)F)nn1CC(C)C(=O)Nc1ccncc1` (stereo unspecified), for which the Percent Effect in [1] was -6.4%; in [2], 6.67%; in assay [3], -0.198%; in assay [4], 8.65%; with Trypanosoma cruzi it was 0.786%; in [5], -2.64%. The Percent Effect in assay [6] is 10.9%; in the assay listed under Homo sapiens, 19.9%; in assay [7] it was 1.06%; in assay [8], -12.8%; in assay [9] it was -5.12%.
As for `O=C(CN1CCCC(O)C1)NC(=O)NCc1cccs1` (stereo unspecified), the Percent Effect is -3.76% in [1]; 13.2% in [2]; 7.52% in assay [3]; -8.38% in assay [4]; -5.16% in the assay with Trypanosoma cruzi; -3.55% in [5]. Besides, the Percent Effect is 11.8% in assay [6]; 15.4% in the assay filed under Homo sapiens; 3.19% in [7]; 7.79% in assay [8]; -1.85% in assay [9].
Consider `Cc1ncnc2c1CCN(c1cc(C(F)(F)F)ncn1)CC2`, for which the Percent Effect was -2.66% in assay [1]; 13.3% in [2]; -0.456% in [3]; -3.31% in [4]; -3.09% with Trypanosoma cruzi; -58.2% in assay [5]. For the same compound, the Percent Effect in assay [6] is 13.7%; in the assay listed under Homo sapiens it was 4.55%; in [7], 0%; in [8], 2.5%; in assay [9] it was -7.43%.
Take `CN(C)S(=O)(=O)N1C[C@H](Oc2cccnc2)[C@H]2OCCC[C@H]21`: the Percent Effect in assay [1] was -5.31%; in assay [2] it was 5.2%; in assay [3] it was 74%; in assay [4], -1.91%; with Trypanosoma cruzi, -0.69%; in assay [5] it was -4.52%. The Percent Effect was 3.65% in assay [6]; 10.9% in the assay listed under Homo sapiens; 0% in assay [7]; -1.28% in [8]; -8.75% in assay [9].
Take `CCc1noc(CNc2ccc(F)cc2OCC2CC2)n1`: the Percent Effect is 0.992% in assay [1]; 18.9% in assay [2]; -7.79% in assay [3]; 18.2% in [4]; -1.54% in the assay with Trypanosoma cruzi; 7.14% in assay [5]. In addition, the Percent Effect was 9.83% in [6]; 10.8% in the assay filed under Homo sapiens; 1.59% in assay [7]; 12.2% in assay [8]; -3.79% in [9].
For the compound `CC(C)COCc1cncc2c1CCN(Cc1cnn(C)c1)C2`, the Percent Effect in assay [1] is -5.06%; in [2] it was 7.79%; in [3] it was 2.31%; in [4], 5.43%; in the assay on Trypanosoma cruzi, -0.688%; in [5], -29%. In addition, the Percent Effect in assay [6] is 4.16%; in the assay listed under Homo sapiens, -12.6%; in [7], 7.53%; in assay [8] it was 11.1%; in [9] it was 133%.
As to `CN(C)C(=O)Cc1nc(CN2CCOC(Cn3cccn3)C2)cs1` (stereo unspecified), the Percent Effect in assay [1] is 1.53%; in assay [2], 0%; in assay [3], -0.58%; in assay [4] it was -0.357%; with Trypanosoma cruzi, -1.46%; in assay [5] it was 0%. In addition, the Percent Effect in [6] is 10.6%; in the assay filed under Homo sapiens, -2.04%; in assay [7], 0%; in assay [8], 0%; in assay [9] it was 1.28%.
Take `CC(NC(=O)NCc1cccc(N2CCCC2=O)c1)c1ccccc1` (stereo unspecified): the Percent Effect in assay [1] was -2.62%; in [2] it was 7.79%; in assay [3] it was 4.82%; in assay [4], 12.6%; in the assay with Trypanosoma cruzi, 3.23%; in assay [5], -10.7%. In addition, the Percent Effect in assay [6] was 7.36%; in the assay listed under Homo sapiens it was -2.7%; in [7], 1.91%; in assay [8], 11.8%; in [9] it was -21.1%.
